Data from PubChem BioAssay AID1159580 (chemical genetic matrix, 2015).
Several values for one entry are separate records, joined by “and”; a condition that tells them apart may be missing. Equal entries are not always repeated. The campaign covered roughly 5,500 compounds. About 2,000 (36%) were called active. Roughly 18% stayed inconclusive and do not appear here. The list shows a part of the results. Unmarked numbers belong to inactive results. Cut-off read from the data, not from the text of the source: active = normalized growth mostly below about 0.91 (no sharp cut-off); inconclusive = no clear call, values can overlap the other calls; inactive = mostly above about 0.92.

Assay: chemical genetic growth profiling, strain panel (AID 1159580);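 note: tested at 20 µM; growth read once vehicle control cultures reached saturation at 30 °C; 1 = growth at the plate median or of vehicle wells; lower values mean less growth of the strain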
Conditions: S. cerevisiae deletion strains, growth OD

Question: What does the source list for `O=C(/C=C/c1ccccc1)c1ccc(O[C@@H]2O[C@H](CO)[C@@H](O)[C@H](O)[C@H]2O)cc1O`?
Answer: normalized growth (locus YAL021C, strain ccr4, stronger effect = lower value): 0.97; normalized growth (locus YAL026C, strain drs2, stronger effect = lower value): 0.923; normalized growth (locus YAL030W, strain snc1, stronger effect = lower value): 0.933; normalized growth (locus YBL061C, strain skt5, stronger effect = lower value): 0.886 (active); normalized growth (locus YBR009C, strain hhf1, stronger effect = lower value): 0.935; normalized growth (locus YBR021W, strain FUR4, stronger effect = lower value): 0.883; normalized growth (locus YBR023C, strain chs3, stronger effect = lower value): 0.912 (active); normalized growth (locus YBR171W, strain sec66, stronger effect = lower value): 0.914; normalized growth (locus YBR229C, strain ROT2, stronger effect = lower value): 0.922; normalized growth (locus YBR231C, strain swc5, stronger effect = lower value): 0.899 (active); normalized growth (locus YBR279W, strain paf1, stronger effect = lower value): 0.96; normalized growth (locus YCL011C, strain gbp2, stronger effect = lower value): 0.938; normalized growth (locus YCL016C, strain dcc1, stronger effect = lower value): 0.925; normalized growth (locus YCL029C, strain bik1, stronger effect = lower value): 0.889 (active); normalized growth (locus YCL061C, strain MRC1, stronger effect = lower value): 0.919 (active); normalized growth (locus YCL069W, strain vba3, stronger effect = lower value): 0.96; normalized growth (locus YCR088W, strain abp1, stronger effect = lower value): 0.923; normalized growth (locus YDL005C, strain med2, stronger effect = lower value): 0.955; normalized growth (locus YDL035C, strain GPR1, stronger effect = lower value): 0.926; normalized growth (locus YDL040C, strain nat1, stronger effect = lower value): 0.937; normalized growth (locus YDL074C, strain BRE1, stronger effect = lower value): 0.861; normalized growth (locus YDL101C, strain DUN1, stronger effect = lower value): 0.943; normalized growth (locus YDL185W, strain tfp1, stronger effect = lower value): 0.885 (active); normalized growth (locus YDL192W, strain arf1, stronger effect = lower value): 0.829 (active); normalized growth (locus YDR001C, strain nth1, stronger effect = lower value): 0.916 (active); normalized growth (locus YDR069C, strain doa4, stronger effect = lower value): 0.974; normalized growth (locus YDR101C, strain arx1, stronger effect = lower value): 0.892 (active); normalized growth (locus YDR137W, strain rgp1, stronger effect = lower value): 0.947; normalized growth (locus YDR159W, strain sac3, stronger effect = lower value): 0.855 (active); normalized growth (locus YDR162C, strain NBP2, stronger effect = lower value): 0.944; normalized growth (locus YDR195W, strain ref2): 1; normalized growth (locus YDR297W, strain sur2, stronger effect = lower value): 0.921 (active); normalized growth (locus YDR318W, strain mcm21, stronger effect = lower value): 0.892 (active); normalized growth (locus YDR334W, strain swr1, stronger effect = lower value): 0.95; normalized growth (locus YDR335W, strain msn5, stronger effect = lower value): 0.938; normalized growth (locus YDR388W, stronger effect = lower value): 0.877 (active); normalized growth (locus YDR392W, strain spt3, stronger effect = lower value): 0.787; normalized growth (locus YDR502C, strain sam2, stronger effect = lower value): 0.882 (active); normalized growth (locus YEL003W, strain gim4, stronger effect = lower value): 0.931; normalized growth (locus YEL037C, strain rad23, stronger effect = lower value): 0.945; normalized growth (locus YEL061C, strain CIN8 (second series), stronger effect = lower value): 0.928; normalized growth (locus YEL061C, strain CIN8, stronger effect = lower value): 0.918 (active); normalized growth (locus YER015W, strain faa2, stronger effect = lower value): 0.938; normalized growth (locus YER016W, strain bim1, stronger effect = lower value): 0.921 (active); normalized growth (locus YER110C, stronger effect = lower value): 0.869 (active); normalized growth (locus YER111C, strain swi4, stronger effect = lower value): 0.935; normalized growth (locus YER155C, strain BEM2 (second series), stronger effect = lower value): 0.853 (active); normalized growth (locus YER155C, strain BEM2, stronger effect = lower value): 0.912 (active); normalized growth (locus YER167W, strain BCK2, stronger effect = lower value): 0.9 (active); normalized growth (locus YFR010W, strain ubp6, stronger effect = lower value): 0.951; normalized growth (locus YGL078C, strain dbp3, stronger effect = lower value): 0.948; normalized growth (locus YGL086W, strain mad1, stronger effect = lower value): 0.885 (active); normalized growth (locus YGL167C, strain pmr1, stronger effect = lower value): 0.947; normalized growth (locus YGL173C, strain kem1, stronger effect = lower value): 0.899 (active); normalized growth (locus YGL227W, strain vid30, stronger effect = lower value): 0.932; normalized growth (locus YGL240W, strain doc1, stronger effect = lower value): 0.853 (active); normalized growth (locus YGL248W, strain PDE1, stronger effect = lower value): 0.936; normalized growth (locus YGL253W, strain hxk2, stronger effect = lower value): 0.902 (active); normalized growth (locus YGR135W, strain pre9, stronger effect = lower value): 0.886 (active); normalized growth (locus YGR252W, strain gcn5, stronger effect = lower value): 0.79; normalized growth (locus YHR013C, strain ard1, stronger effect = lower value): 0.941; normalized growth (locus YHR027C, strain rpn1, stronger effect = lower value): 0.957; normalized growth (locus YHR030C, strain SLT2, stronger effect = lower value): 0.922 and 0.953; normalized growth (locus YHR079C, strain IRE1 (second series), stronger effect = lower value): 0.886 (active); normalized growth (locus YHR079C, strain IRE1, stronger effect = lower value): 0.918; normalized growth (locus YHR094C, strain hxt1, stronger effect = lower value): 0.888 (active); normalized growth (locus YHR129C, strain ARP1, stronger effect = lower value): 0.91 (active); normalized growth (locus YHR142W, strain chs7, stronger effect = lower value): 0.882; normalized growth (locus YHR200W, strain rpn10, stronger effect = lower value): 0.873 (active); normalized growth (locus YIL066C, strain RNR3, stronger effect = lower value): 0.906; normalized growth (locus YIL073C, strain SPO22, stronger effect = lower value): 0.956; normalized growth (locus YIL125W, strain kgd1, stronger effect = lower value): 0.895 (active); normalized growth (locus YIR030C, strain dcg1, stronger effect = lower value): 0.881 (active); normalized growth (locus YJL092W, strain hpr5, stronger effect = lower value): 0.926; normalized growth (locus YJL095W, strain BCK1 (second series), stronger effect = lower value): 0.944; normalized growth (locus YJL095W, strain BCK1, stronger effect = lower value): 0.923 and 0.945; normalized growth (locus YJL115W, strain asf1, stronger effect = lower value): 0.941; normalized growth (locus YJL129C, strain trk1, stronger effect = lower value): 0.897; normalized growth (locus YJL134W, strain LCB3, stronger effect = lower value): 0.917 (active); normalized growth (locus YJL154C, strain vps35, stronger effect = lower value): 0.942; normalized growth (locus YJL164C, strain tpk1, stronger effect = lower value): 0.91 (active); normalized growth (locus YJL166W, strain qcr8, stronger effect = lower value): 0.928; normalized growth (locus YJL168C, strain set2, stronger effect = lower value): 0.888 (active); normalized growth (locus YJL187C, strain SWE1 (second series), stronger effect = lower value): 0.93; normalized growth (locus YJL187C, strain SWE1, stronger effect = lower value): 0.95; normalized growth (locus YJR043C, strain POL32, stronger effect = lower value): 0.893; normalized growth (locus YJR066W, strain TOR1, stronger effect = lower value): 0.857
